# TSG101-PTAP inh – qHTS Assay for Iinhibitors of HIV-1 Budding by Blocking the Interaction of PTAP/TSG101; Fluorescence polarization, FITC-PTAP peptide / Tsg101 binding; Potency, µM (titrated, usually from 115 µM), inactives show top-dose activity change, negative = inhibition, usual class: inhibitors; Tumor susceptibility gene 101 protein (Homo sapiens), Q99816; 340,000 tested, under 10 active; active = well fitted inhibition curve with a large enough effect in the main read-out, with a control signal flat, not every such curve was filed as active; inconclusive = small, poorly fitted or top-dose-only effect, or effect the other way, or a change in a side signal; inactive = no such curve, though single readings can be large or run the other way; also: % of control where 0% means no effect
# Target sequence (Q99816 whole entry, looked up): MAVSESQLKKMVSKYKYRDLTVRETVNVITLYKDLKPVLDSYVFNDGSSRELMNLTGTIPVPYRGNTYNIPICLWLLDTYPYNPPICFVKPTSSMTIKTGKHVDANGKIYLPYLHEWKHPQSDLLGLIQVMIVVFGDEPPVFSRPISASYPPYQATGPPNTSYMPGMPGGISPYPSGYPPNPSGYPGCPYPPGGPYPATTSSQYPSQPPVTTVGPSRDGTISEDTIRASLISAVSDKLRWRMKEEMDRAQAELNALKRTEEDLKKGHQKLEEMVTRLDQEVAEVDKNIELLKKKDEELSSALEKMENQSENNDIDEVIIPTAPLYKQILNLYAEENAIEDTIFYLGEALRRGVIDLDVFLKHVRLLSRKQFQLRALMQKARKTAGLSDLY
#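 Steps: Tsg101 binding domain dispensed (10 uM final), compounds pinned in DMSO, FITC-labeled PTAP-motif peptide added (50 nM final); after 20 min binding at room temperature, polarization measured.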
# MCF10A rereplic – A quantitative high throughput screen for small molecules that induce DNA re-replication in MCF 10a normal breast cells; MCF 10A DNA re-replication, Hoechst nuclear intensity, 48 h; Potency, µM (series often up to 46.1 µM), for the others: at the top dose activity, positive = re-replication, actives largely listed as activators; 2.9% of 350,000 active; also: % of control where 0% means no effect; nearly all actives have a fitted effect of over 50% in size
# SW480 rerep – A quantitative high throughput screen for small molecules that induce DNA re-replication in SW480 colon adenocarcinoma cells. 1.8% of 340,000 active. SW480 DNA re-replication, Hoechst DNA content imaging, 48 h. Potency, µM (top dose mostly 46.1 µM), for the others: at the highest dose re-replication activation, most hits filed as activators; also: % of control where 0% means no effect; nearly all actives have a fitted effect of over 55% in size
#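 Per well, 250 cells were exposed to pinned compound for 48 hr. Nuclear DNA was visualised with Hoechst (40 min, 37 C) and total object intensity recorded by fluorescence scanning.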
# KB-V1 cytotox – qHTS assay for MDR1-selective chemotherapeutics: Primary screen using the drug-selected MDR subline cells KB-V1; KB-V1 MDR cells viability, CellTiter-Glo, 72 h; Potency, µM (top dose mostly 46.1 µM), most hits filed as cytotoxic; 3.4% of 400,000 active; AID 1347076, 2019; also: % is scaled to controls: 0 for no effect and ±100 for the full control effect; nearly all actives have a fitted effect of over 60% in size
#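 KB-V1 MDR subline cells in DMEM (phenol-red free, 10% FBS) exposed to compounds in qHTS concentration series for 72 h at 37 degrees C. Viability read by CellTiter-Glo luminescence; concentration-effect curves fitted after normalization and correction.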
# KB-3-1 tox – qHTS assay for MDR1-selective chemotherapeutics: Primary screen using the parental adenocarcinoma cell KB-3-1 | KB-3-1 viability, CellTiter-Glo ATP luminescence, 72 h | Potency, µM (series often up to 46.1 µM), most hits filed as cytotoxic | 1.4% of 400,000 active | AID 1347075, 2019; also: % is scaled to controls: 0 for no effect and ±100 for the full control effect; nearly all actives have a fitted effect of over 60% in size
#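 Parental KB-3-1 adenocarcinoma cells in phenol-red-free DMEM with 10% FBS were pin-treated with compounds at several concentrations, incubated 72 h at 37 °C, and viability read by CellTiter-Glo luminescence; concentration-effect curves were fitted after normalization.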
# PINK1 expr mod – A Quantitative High throughput Screen to Identify Chemical Modulators of PINK1 Expression | PINK1 immunofluorescence, high-content cytometry, 24 h | Potency, µM (series often up to 76.6 µM), inactives show at the top dose activation (PINK1 increase), hits mostly activators | 0.2% of 410,000 active; active = well fitted activation curve with a large enough effect; inconclusive = small, poorly fitted or top-dose-only effect; cell line not stated here; also: % of control where 0% means no effect; nearly all actives have a fitted effect of over 65% in size
#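 Cells are seeded, rested 12 hours, then given compound at five concentrations or DMSO for 24 hours. After fixation, blocking and antibody staining, PINK1 amount and mitochondrial localization are scored; CCCP serves as control.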
# The depositor's hits bear a star; i = inactive; u = inconclusive; x = no result given; [ ] = another dose, or the depositor's remark. Rows were chosen to be rich in hits. Some 6.8% of all compounds tested hit in one or more screens of this group. Unless noted, calls follow the shape of the dose curve; as a rule, active = well fitted curve in the direction sought with a large enough effect; inconclusive = small, poorly fitted or top-dose-only effect, or another doubt; inactive = no such curve, though single readings can be large; an effect the other way counts as inactive or inconclusive. Potency is read from the fitted curve at half-maximal effect.
SMILES,TSG101-PTAP inh,MCF10A rereplic,SW480 rerep,KB-V1 cytotox,KB-3-1 tox,PINK1 expr mod
OC(CSc1nnnn1-c1ccccc1)Cn1c2ccccc2c2ccccc21 (stereo not given),x,x,x,20.6µM*,u,-0.3%
CCC(OC(=O)C(NC(=O)c1ccccc1)c1ccccc1)C(=O)Nc1cc(C)on1 (stereo not given),-9.5%,5.8µM*,u,i,i,x
CC(C)c1ccc(OCC(=O)N(c2ccccn2)C2CCCCC2)cc1,-0.7%,u,-10.3%,i,i,u
COc1ccc(CNC(=O)CN2C(=O)COc3ccccc32)c(OC)c1,x,x,x,x,x,-0.3%
COc1ccc(-c2cn3c(n2)sc2cc(C(=O)NC4CCCc5ccccc54)ccc23)cc1 (stereo not given),x,x,x,x,x,0.4%
Cc1ccc(C2=NC(C(F)(F)F)(C(F)(F)F)c3c(n(-c4ccc(F)cc4)c(=O)[nH]c3=O)N2)cc1,-0.8%,u,u,20.6µM*,10.3µM*,39.8µM*
CC(C)n1cnc(S(=O)(=O)N2CCCC(C(=O)NCc3ccccc3Cl)C2)c1 (stereo not given),x,x,x,i,i,0.6%
O=C(NC(NC(=S)Nc1ccccc1Cl)C(Cl)(Cl)Cl)c1cccc(Cl)c1 (stereo not given),-1.8%,u,u,20.6µM*,u,13.3%
CC(C)CCNC(=O)c1cc(-c2ccco2)nc2ccccc12,-8.0%,7.6%,-0.7%,9.2µM*,i,-1.5%
CCOC(=O)Nc1ccc(NCc2ccc(F)cc2)nc1N,-5.5%,u,u,i,i,14.0%
CC(=O)Cn1ncc(Br)c(Br)c1=O,1.2%,2.06µM*,3.66µM*,u,u,0.5%
CCCCCCCCCOC(=O)CNc1nc(C#N)nc(NCC(=O)OCCCCCCCCC)n1,x,x,x,i,u,1.5%
O=C(COc1ccccc1Br)NC1CCCC1,-2.0%,24.6%,-204.6%,16.4µM*,u,2.0%
O=C(CCl)Nc1ccc(N=Nc2ccccc2)cc1,-1.5%,u,23.1µM*,i,i,-1.3%
Cn1c2ccccc2c2ncn(CCCN3CCOCC3)c(=O)c21,-7.5%,-1.4%,7.0%,i,i,-1.8%
Cc1ccc(C(=O)Nc2cccc(-c3nc(CNC(=O)c4cccc(N(C)C)c4)c(C)o3)c2)s1,x,x,x,x,x,-0.2%
COC(=O)c1ccc(OC)c(Cn2c(=O)n(-c3cccc(Cl)c3)c(=O)c3c4c(sc32)CN(C(C)=O)CC4)c1,x,x,x,i,i,1.1%
Cc1nc(C(=O)N(Cc2cc3ccc(F)cc3nc2N2CCC(O)CC2)CC2CCCO2)cs1 (stereo not given),x,x,x,x,x,0.6%
COc1cccc(C(=O)Nc2nc3c(s2)CCCC3)c1,x,x,x,x,x,4.8%
c1ccc2c(c1)Cc1cc(CN3CCOCC3)ccc1-2,-7.8%,20.9%,-1.2%,20.6µM*,i,1.5%[38.3 µM]
CSc1nc2ccc(Nc3nc(N4CCOCC4)nc(N4CCOCC4)n3)cc2s1,-2.4%,u,16.4µM*,18.4µM*,u,-3.9%[38.3 µM]
Oc1ccccc1Nc1nc(NCc2ccccc2)c2ccccc2n1,0.0%,16.4µM*,16.0%,20.6µM*,23.1µM*,-3.9%
O=C(c1cccnc1)C1CCCN(Cc2ccc3c(c2)CN(C(=O)c2cccs2)CCO3)C1 (stereo not given),x,x,x,x,x,0.4%
CC(C)(C)OC(=O)N/N=C/c1cc(N=Nc2ccccc2)ccc1O,-1.1%,u,-3.5%,i,u,11.8%
Cc1ccc2ccc(C(Nc3ccccc3)c3ccc(C(C)C)cc3)c(O)c2n1 (stereo not given),x,x,x,u,14.6µM*,x
Cc1cccc(-c2nc(CCNC(=O)c3ccccc3Br)cs2)c1,x,x,x,x,x,1.3%
O=C(CN1CCC(NC(=O)c2ccc(F)cc2)CC1)NCc1ccccc1F,-2.7%,-1.0%,-1.5%,11.6µM*,i,-2.8%
